Measurements reported in PubChem BioAssay (NCI).
Where “and” joins values, the source holds several entries; their conditions need not be identical. Equal values may be shown once. About 83,000 compounds went through this panel and 20% of them were active in at least one assay; those are over-represented in the sample as a whole.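 Activity criterion: percent growth below 10, measured after cells in 96-well plates were exposed to a single compound concentration for 48 hours.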 Values without a mark were called inactive. Calls of active or inactive are those of the source.

What follows are compounds tested on HL-60(TB) leukemia (assay: NCI-60 one-dose screen, 48 h (100 = growth as untreated, 0 = no growth, -100 = all killed)). Settings: 10 µM unless noted.
With `O=C(CN1C(=O)S/C(=C\C(Cl)=C\c2ccccc2)C1=O)NCCc1ccc(O)cc1` the growth was 3.33% (active). `CC(=O)Nc1nc(C)c(C(=O)NNS(=O)(=O)c2ccccc2)s1` showed a growth of 174%. `O=C(N/N=C/c1ccc2c(c1)OCO2)c1ccncc1` was tested, and the growth was 115% and 225%. With `CN(C)CCCn1c(=O)c2ccccc2c2cnc3[nH]ccc3c21` the growth was 5.9% (active). With `Cn1cc(-c2ccc3nc(-c4ccc(CC(=O)ONc5cc(C(C)(C)C)on5)cc4)cnc3c2)cn1` the growth was 29%. `Cc1ccc2nc(SCC(=O)Nc3ccc(-c4nc5ccccc5s4)c(Cl)c3)[nH]c2c1` was tested, and the growth was 111%. With `CCN(CC)S(=O)(=O)c1ccc(OC)c(NC(=O)c2[nH]c(C)c3c2CCCCC3=O)c1` the growth was 4.18% (active). `Cc1ccc(C2C=C(c3ccc(Cl)cc3)N=C3SC=CN32)c(Br)c1` (stereo not given) showed a growth of 104%. Compound `OB(O)c1ccccc1` has a growth of 98.1%. Compound `CC(=O)O[C@H]1CC[C@]2(C)C3=C(C(=O)C[C@H]2C1(C)C)[C@]1(C)CC[C@H]([C@H](C)CCC(=O)O)[C@@]1(C)CC3=O` has a growth of 108%. Compound `O=C(NN1C(=O)CSC1c1ccc(Cl)cc1)c1[nH]c2ccc(F)cc2c1-c1ccccc1` (stereo not given) has a growth of 35.5%. With `O=C(N/N=C/c1ccccc1O)c1ccncc1` the growth was 29.8%. `COc1ccc(C(=O)c2cc3c(N)c(C(=O)Nc4cccc(Cl)c4C)sc3nc2C)cc1` was tested, and the growth was -60.6% (active). With `CC1=CC(O)C2CC1C2(C)C` (stereo not given) the growth was 100% and 73.7%. `COCCn1c(Nc2ccc(C(=O)NO)cc2)nc2ccccc21` gave a growth of 11.9%. `Cc1cc(CCNC=O)c(C)c2c1sc1ccccc12` showed a growth of 91.9%. For `CCc1ccc(-c2ccc(NC3CCCCCC3)nn2)cc1S(N)(=O)=O`, the growth was 121%. `C#C[C@]1(O)CC[C@H]2[C@@H]3CC=C4c5nc(Nc6ccc(OC)cc6OC)sc5CC[C@]4(C)[C@H]3CC[C@@]21C` was tested, and the growth was 17.9%. Compound `Fc1ccc(-c2nn(-c3ccccc3)cc2-c2nc3ccccc3o2)cc1` has a growth of 77.3%. `Cc1ccc(N2CCN(C(=S)c3cccs3)CC2)cc1` showed a growth of 93.3%. `COc1ccc(Nc2cc(C)nc(NCc3ccccc3)n2)cc1` was tested, and the growth was 11.3%. For `Cc1cc(=O)oc2c1ccc1oc(C#N)c(C)c12`, the growth was 107%. With `COc1ccc(CNC(=O)[C@H](O)[C@@H](N)Cc2ccccc2)cc1` the growth was 102%. For `C=C(C)[C@@H]1CC[C@]2(C)[C@H](CC=C3[C@@H]4[C@@H](C)[C@H](C)CC[C@]4(C(N)=O)CC[C@]32C)[C@@]1(C)CCC#N`, the growth was -28.7% [100 µM] (active). For `CN([O-])c1nc(N(C)[O-])nc(N2CCOCC2)n1.CN([O-])c1nc(N(C)[OH2+])nc(N2CCOCC2)n1.[Fe+3]`, the growth was 93.8% [100 µM]. Work on `COc1ccc(S(=O)(=O)c2ccc(F)cc2)cc1` yielded a growth of 105%. In the case of `CNc1nnc2n(-c3ccccc3)c(=O)c3cnn(-c4ccccc4)c3n12`, the growth is reported as 70.5%. `CCCN(CCC)C(=O)c1ccc(C)cc1` gave a growth of 100%. `COC(=O)c1ccc(C(=O)Nc2ccccc2N)cc1` was tested, and the growth was -18.5% (active). In the case of `C[C@@H](CO)[C@@H]1CCC=C2CC[C@]3(C)[C@H](CC[C@@H]4[C@@]5(C)CCCNC(C)(C)[C@@H]5CC[C@]43C)[C@H]21`, the growth is reported as -6.22% (active). Compound `COc1ccccc1CNC(=O)C1c2ccccc2C(=O)N(CC(C)C)C1c1cccs1` (stereo not given) has a growth of 67.9%. With `O=C(/C=C/c1ccco1)Nc1ncc(Cc2cccc(C(F)(F)F)c2)s1` the growth was -53.6% (active). With `COc1ccc(-c2nn(-c3ccccc3)cc2/C=C2\SC(=O)NC2=O)cc1` the growth was 88.2%. In the case of `COc1ccc(-c2ncnc3c2ncn3C/C=C/CCl)cc1`, the growth is reported as 65% and 79.4%. With `Cn1c(N)c(N=O)c(=O)n(C)c1=O` the growth was 105% and 89.8%. `CS(=O)(=O)c1ccc(-c2cc(-c3nnc(SCC(=O)Nc4ccc(C(=O)/C=C/c5ccc(Cl)cc5)cc4)n3-c3ccccc3)c3ccccc3n2)cc1` showed a growth of 98.9%. In the case of `Nc1nc(SCC#CCCl)c2[nH]cnc2n1`, the growth is reported as 11%. `C=C(C(N)=O)C(N)C(=O)O` (stereo not given) showed a growth of 104%. For `Cc1cc(SCc2ccc(Cl)cc2Cl)nc(SCc2ccc(Cl)cc2Cl)n1`, the growth was 95.6%. With `C#Cc1cccc(Nc2ncnc3ccc(-c4cncc(NS(C)(=O)=O)c4)cc23)c1` the growth was 4% (active).
